HT1080NT lethal: qHTS for induction of synthetic lethality in tumor cells producing 2HG: qHTS for the HT-1080-NT fibrosarcoma cell line; 1.6% of 360,000 active; AID 686970, 2013; HT-1080-NT fibrosarcoma viability, CellTiter-Glo ATP luminescence, 48 h; Potency, µM (doses to about 46.1 µM), for the others: top-dose activity, negative = less viability, usual class: cytotoxic;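 note: NT is the 2HG producing partner of a matched IDH1 knockdown line; potency is the fitted concentration of half-maximal effect; 0% = DMSO-treated cells and -100% = media-only wells without cells; nearly all actives have a fitted effect of over 55% in size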
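750 cells/well, RPMI + 5% FBS; 2 h settle, compound pin-transfer, 48 h at 37 degrees C. CellTiter-Glo 10 min RT, luminescence. Normalized to DMSO and media-only wells.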
IL-1B inflam inh: qHTS for Inhibitors of Inflammasome Signaling: IL-1-beta AlphaLISA Primary Screen. THP-1 LPS/ATP IL-1B secretion, AlphaLISA, 16 h; stronger effect = lower value. activity change, % at 57.5 µM. 4.7% of 360,000 active; in the data active = activity change below about -50%; inconclusive = mostly about -30% to -49%
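Secreted IL-1B measured by AlphaLISA bead assay after 16 h compound exposure of THP-1 cells; compounds (final up to 57.5 uM) added 1 h before LPS (250 ng/mL) and ATP (1.25 mM) stimulation; lower signal means less secretion.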
ELG1 DNA repair: qHTS screen for small molecules that inhibit ELG1-dependent DNA repair in human embryonic kidney (HEK293T) cells expressing luciferase-tagged ELG1 | HEK293T ELG1-luciferase reporter, luminescence, 16 h; DNA damage induced by 5-fluorouridine | Potency, µM (highest dose often 46.1 µM), for inactives: at the highest dose activity change, negative = inhibition, hits mostly inhibitors | 2.3% of 330,000 active; note: potency is the fitted concentration of half-maximal effect; nearly all actives have a fitted effect of over 55% in size
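Cells (2,000 per well) received 5-fluorouridine plus test compound or DMSO and were incubated 16 hr at 37 °C, 5% CO2. Luciferase activity was read by luminescence 30 min after ONE-Glo addition; signal suppression marked inhibition of damage-induced ELG1 function.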
TDP1 cell CPT: qHTS for Inhibitors of human tyrosyl-DNA phosphodiesterase 1 (TDP1): qHTS in cells in presence of CPT; chicken DT40 Tdp1-/-;hTDP1 cells + 20 nM CPT, ATP luminescence, 48 h; Potency, µM (top dose mostly 46.2 µM), inactives show at the top dose activity change, negative = growth inhibition, hits mostly inhibitors; 12% of 420,000 active; note: potency is the fitted concentration of half-maximal effect; nearly all actives have a fitted effect of over 55% in size
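Chicken DT40 Tdp1-/- cells stably complemented with human TDP1 were seeded at 400 cells/well in medium containing 20 nM camptothecin, exposed to pin-transferred compounds, and grown at 37 °C for at least 48 hr. Viability was read as ATP luminescence.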
TDP1 cell noCPT: qHTS for Inhibitors of human tyrosyl-DNA phosphodiesterase 1 (TDP1): qHTS in cells in absence of CPT; 15% of 420,000 active; DT40 Tdp1-/- hTDP1 cells, no CPT, ATP luminescence, 48 h; Potency, µM (doses to about 46.2 µM), inactives show at the top dose activity change, negative = growth inhibition, actives largely listed as inhibitors; note: potency is the fitted concentration of half-maximal effect; nearly all actives have a fitted effect of over 55% in size
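No-CPT arm: Tdp1-/-;hTDP1 DT40 cells (400/well) plus compounds, incubated ≥48 hr at 37 °C. Readout CellTiter-Glo luminescence.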
HT1080 IDH1KD tx: qHTS for induction of synthetic lethality in tumor cells producing 2HG: qHTS for the HT-1080-IDH1KD cell line; HT-1080 IDH1 knockdown viability, ATP luminescence, 48 h; Potency, µM (doses to about 46.1 µM), without a hit: at the top dose activity, negative = toxicity, hits mostly cytotoxic; 2% of 360,000 active;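 note: potency is the fitted concentration of half-maximal effect; 0% = DMSO wells and -100% = cell-free medium wells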
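IDH1KD HT-1080 cells, 750/well, RPMI + 5% FBS; compound pinned after 2 h settling; 48 h, 37 °C; CellTiter-Glo luminescence; % activity normalised to DMSO and no-cell wells; curves fitted, classed by r2 and efficacy.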
Starred values were filed as active, the others as inactive; i = inactive; ? = inconclusive; nt = not tested or not shown. Compounds with a hit are over-represented: about 19% of the library has one in this group of screens. Unless noted, calls come from the whole dose curve; as a rule, active = well fitted curve in the direction sought with a large enough effect; inconclusive = small, poorly fitted or top-dose-only effect, or another doubt; inactive = no such curve, though single readings can be large; an effect the other way counts as inactive or inconclusive. Unless noted, % is set by controls: 0 for no effect and ±100 for the full control effect.

SMILES | HT1080NT lethal | IL-1B inflam inh | ELG1 DNA repair | TDP1 cell CPT | TDP1 cell noCPT | HT1080 IDH1KD tx
CC(C)(C)c1ccc(CN2CCN(C(c3ccccc3)c3ccc(Cl)cc3)CC2)cc1 (centres undefined) | nt | nt | nt | 13µM* | 24µM* | nt
CN1C2C=C3C(C#N)=C(N)C(C#N)(C#N)C(c4ccc(Br)cc4)C3C1CC2 (centres undefined) | -12% | -101* | 0% | ? | 21µM* | -6%
O=C(NC(Cc1ccccc1)C(=O)O)/C(=C/c1cccc([N+](=O)[O-])c1)NC(=O)c1cccc(Br)c1 (centres undefined) | 19% | 20 | 1% | 3% | -3% | 8%
COc1ccc(NCCC(O)c2ccc(Cl)cc2)cc1 (centres undefined) | 1% | -16 | 3% | 9% | -9% | 10%
CSc1ccc(-c2nc3cccc(C)n3c2Nc2ccc(Cl)cc2)cc1 | nt | nt | nt | 9.2µM* | 7.3µM* | nt
O=C(/C=C/c1c(Cl)cccc1Cl)N1CCOCC1 | 18% | -6 | 15% | -16% | ? | 8%
c1cn(-c2ncnc3ccc(-c4ccoc4)cc23)cn1 | nt | nt | nt | 18µM* | 23µM* | nt
CC(C)N1CCN(Cc2ccc3c(c2)Cc2ccccc2-3)CC1CCO (centres undefined) | ? | -11 | 3% | ? | 23µM* | ?
C=CCn1c(SCc2ccc(C(=O)Nc3nccs3)cc2)nnc1-c1ccc(C)c(Cl)c1 | -21% | -52* | ? | ? | 23µM* | ?
CCCC(=O)N(CC(=O)Nc1sc(C)c(C)c1C(N)=O)Cc1ccccc1 | 0% | 0 | ? | 12µM* | 6.5µM* | 1%
CCNC(=O)C1(C)CCN(C(=O)c2ccccc2F)C1 (centres undefined) | 28% | 17 | nt | -3% | 19% | 20%
C[C@@H]1COc2cc(N3CC[C@H](O)C3)ccc2S(=O)(=O)N1 | 15% | 24 | nt | 2% | 1% | 12%
CC1CC=CCC1(CO)CO (centres undefined) | 1% | 8 | nt | 4% | 3% | -2%
CCn1c(=O)c2c(nc3n2CC(C)CN3CCc2ccccc2)n(C)c1=O (centres undefined) | -15% | -1 | ? | 21µM* | ? | 1%
COc1ccccc1CNC(=O)Cn1c(=O)oc2cc(S(=O)(=O)N3CCCC3)ccc21 | 3% | 1 | -11% | 13µM* | 29µM* | -2%
COc1cccc(C(=O)N2c3cc(C)ccc3C(C)(c3ccccc3)CC2(C)C)c1 (centres undefined) | nt | nt | nt | ? | 15µM* | nt
CCOC(=O)C1OC1C(=O)NC(CC(C)C)C(=O)NCCC(C)C (centres undefined) | nt | nt | nt | ? | -25% | nt
Cc1ccccc1CC1(CO)CCCN(Cc2nc(-c3cccs3)oc2C)C1 (centres undefined) | ? | -4 | -6% | ? | 21µM* | ?
Cc1cccc(-n2ncc3c(N4CCCCCC4)ncnc32)c1 | nt | nt | nt | ? | 21µM* | nt
